Data published in article PMC4552634, “A New Set of Chemical Starting Points with Plasmodium falciparum Transmission-Blocking Potential for Antimalarial Drug Discovery” (PLoS ONE, 2015).
Read-outs that look alike come from different tables or passages of the source. Screen size: about 13,000 compounds; about 3,200 (25%) showed an effect of 50% or more. This is one part of the list.

System: P. falciparum stage V gametocytes
Set-up: BacTiter-Glo ATP luminescence viability of purified stage V gametocytes in 384-well plates, per cent inhibition versus DMSO
Details: 48 h, 5 µM, inhibitor

Structure (SMILES)	% Inhibition [%]	% Inhibition (% Inhibition) [%]
CC(C)n1cc2c(ccc3nc(N)nc(N)c32)n1 [TCMDC-137865]	-36.93	–
CC(CN(C)C)C(=O)Nc1ccc(-c2cccc(-c3nc4ccc(C(F)(F)F)cc4[nH]3)c2)cc1 (stereo not drawn) [TCMDC-137109]	-30.4	–
COc1ccc2nccc(CCN3CC(O)C(CNCc4ccc5c(n4)NC(=O)CS5)C3)c2n1 (stereo not drawn) [TCMDC-136132]	27.64	–
CCOC(=O)C(NC(=O)Cc1ccccc1)C(C)C (stereo not drawn) [TCMDC-131334]	-5.463	–
O=C(/C=C/c1ccc([N+](=O)[O-])cc1)N1CCC(NS(=O)(=O)c2ccc(Br)cc2)CC1 [TCMDC-139442]	11.64	–
CC[C@H]1CN2CC[C@H]1C[C@@H]2[C@@H](OC(=O)c1ccc(Cl)cc1)c1ccnc2ccc(OC)cc12 [TCMDC-125492]	-10.63	–
CC(O)c1cccc(-c2ccc(Nc3ccnc4cc(-c5nccs5)ccc34)cc2)c1 (stereo not drawn) [TCMDC-138331]	-54.01	–
COc1ccc(C2CCN(CCCCNC(=O)c3ccc(NC(=O)c4ccc(Cl)cc4)cc3)CC2)cc1Cl [TCMDC-138366]	81.78	–
C=CCc1cc(SC)ccc1Oc1ccc(N)cc1 [TCMDC-137690]	-96.62	–
O=C(NCCN1CCOCC1)c1ccc(-c2ccc(CNCCCc3ccccc3)cc2)nc1 [TCMDC-134245]	16.29	–
CC(C)CCN1CCC(Oc2cccc(NC(=O)c3ccc(C(F)(F)F)cc3)c2)CC1 [TCMDC-133738]	13.2	–
O=C(COc1ccc(F)cc1)NC1CCN(c2ccnc3cc(Cl)ccc23)C1 (stereo not drawn) [TCMDC-133397]	-4.375	–
CON(C)C(=O)[C@@H](CCCCNC(=O)OCc1ccccc1)NC(=O)OC(C)(C)C [TCMDC-132004]	-2.99	–
CC(=O)NCCNCc1cccc(C(=O)NCc2cccc(C(F)(F)F)c2)c1 [TCMDC-140900]	22.07	–
CCN(CC)CCN(Cc1ccc(-c2ccc(Cl)cc2)cc1)C(=O)Cn1c(CCc2cccc(F)c2F)nc(=O)c2ccccc21 [TCMDC-141054]	39.4	–
Cc1cc(N[C@@H](Cc2ccccc2)C(=O)NCCOc2ccccc2)nc(Nc2ccccc2)n1 [TCMDC-134735]	6.483	–
O=C1OC2(CCN(Cc3cccc(-c4ncc[nH]4)c3)CC2)CN1CCNCc1ccccc1 [TCMDC-136733]	-38.21	–
NC1=NCN(OCc2ccc(Cl)c(Cl)c2)C(N)=N1 [TCMDC-131661]	6.901	–
CC(C)(C)c1ccc2nc(-c3ccc(C(=O)NC4CCN(Cc5ccccc5)CC4)s3)[nH]c2c1 [TCMDC-140514]	58.98	–
COc1ccc(CNCc2ccc(-c3ccc(-c4nc5cc(C(F)(F)F)ccc5[nH]4)cc3)cc2)cc1.O=C(O)C(F)(F)F [TCMDC-132724]	-6.92	–
Cc1ccc(Oc2c(-c3ccccc3CN3CCCC3CN(C)C)cnn(C)c2=O)cn1 (stereo not drawn) [TCMDC-135100]	-4.022	–
N=C(N)c1ccc(-c2cc(-c3cccc(C(=N)N)c3)on2)cc1 [TCMDC-137264]	7.482	–
O=C(NC1CCC(N2CCN(c3cccc4[nH]ccc34)CC2)CC1)c1cc2cccnc2[nH]1 (stereo not drawn) [TCMDC-134216]	-40.15	–

Structure (SMILES)	% Inhibition [%]	% Inhibition (% Inhibition) [%]
Cc1sc(C)c(CNCCCNc2cc(=O)c3ccccc3[nH]2)c1Br [TCMDC-140765]	-54.98	–
CCOC(=O)c1cn(CC)c2cc(N3CCCCC3)c(F)cc2c1=O [TCMDC-124156]	35.74	–
Oc1ccc2[nH]cc(C3CCN(CCCCCCCCCN4CCC(c5c[nH]c6ccc(O)cc56)CC4)CC3)c2c1 [TCMDC-139003]	74.24	–
COc1ccc(C(=O)Nc2ccc3oc(-c4ccc(C(F)(F)F)cc4)cc3c2)cc1CCCN(C)C [TCMDC-138694]	15.28	–
COc1cc(OC)c2c(c1Cl)O[C@]1(C2=O)C(=O)C(Cc2ccccc2)(Cc2ccccc2)C(=O)C[C@H]1C [TCMDC-131804]	9.09	–
CCN(CC)CCOc1ccc(Nc2ncc3cc(-c4c(Cl)cccc4Cl)c(=O)n(C)c3n2)cc1 [TCMDC-140940]	0.9022	–
O=C(Cc1ccc[n+]([O-])c1)Nc1ccc(-c2cccc(-c3nc4cc(C(F)(F)F)ccc4[nH]3)c2)cc1 [TCMDC-136991]	-49.92	–
CCCCCCCN(CCCCCCC)CCNc1cc(C)nc2ccccc12 [TCMDC-137555]	59.52	–
CC(C)CN(c1nc(C(=O)NNC(=O)[C@H](CC2CC2)NC(=O)c2cc3cc(OCCN(C)C)ccc3o2)cs1)C1CC1 [TCMDC-139231]	-13.37	–
NC(=O)c1sc(-n2cnc3ccccc32)cc1OCc1ccccc1[N+](=O)[O-] [TCMDC-134488]	13.6	–
CCOC(=O)c1ccc(NCc2ccccn2)cc1 [TCMDC-123821]	-4.555	–
O=C(Nc1ccc(Br)c(Cl)c1)c1cc([N+](=O)[O-])cc2cn[nH]c12 [TCMDC-123693]	77.61	–
O=C(Cc1cnc[nH]1)Nc1ccc(-c2ccc(-c3nc4ccc(F)cc4[nH]3)cc2)cc1 [TCMDC-136781]	-5.638	–
CC(=O)c1ccc(NC(=O)Nc2ccc(N(C)c3ccnc(Nc4cccc(CS(C)(=O)=O)c4)n3)cc2)cc1 [TCMDC-138736]	-10.01	–
CN(CCCN(C)c1cc(NC(=O)c2ccc(F)cc2)ccn1)Cc1cccc(O)c1 [TCMDC-134954]	-6.57	–
Cc1cc(N[C@@H](Cc2ccccc2)C(=O)NCc2cccs2)nc(NCC2CCCCC2)n1 [TCMDC-134930]	-30.67	–
NC(=O)Nc1ccc2cn[nH]c2c1 [TCMDC-131601]	13.14	–
CC(C)(CNCc1cccc(Oc2cccc(C(F)(F)F)c2)c1)c1nc(-c2ccc(Cl)c(O)c2)c(-c2ccnc(N)n2)[nH]1 [TCMDC-141166]	55.63	–
CCOC(=O)c1ccc(NC(=O)Nc2ccc(-c3cccc(-c4nc5ccc(F)cc5[nH]4)c3)cc2)cc1 [TCMDC-133269]	-27.05	–
COc1cc2nc(N3CCC(CNC(=O)c4ccc(-c5ccc(C#N)cc5C)cc4)CC3)nc(N)c2cc1OC [TCMDC-138735]	105.2	–
Cc1ccc(N2C(N)=NC(N)=NC2c2ccccc2)cc1 (stereo not drawn) [TCMDC-123675]	47.57	–
O=C(Cc1ccc(NC(=O)c2ccc(O)c(-c3cccc([N+](=O)[O-])c3)c2)cc1)NCCN1CCCCC1 [TCMDC-140797]	2.849	–
CCN(CC)c1cc(C)c2cc(NC(=O)c3cc(=O)c4ccccc4o3)ccc2n1 [TCMDC-123592]	0.01985	–

Structure (SMILES)	% Inhibition [%]	% Inhibition (% Inhibition) [%]
COc1ccc2nc(C)cc(Nc3ccc(Oc4ccc5ccccc5c4Cl)c(Cl)c3)c2c1 [TCMDC-124244]	45.95	–
O=C(Nc1cc(Cl)cc(Cl)c1)c1cc(Cl)c(=O)n(Cc2cccc(Cl)c2)c1 [TCMDC-123809]	-55.71	–
N#Cc1ccc2c(c1)CCN(CCC1CCC(NC(=O)/C=C/c3ccc4ccccc4c3)CC1)CC2 (stereo not drawn) [TCMDC-139779]	-26.43	–
Cc1ccc2c(C3=CCN(CCCCC4(C)C(=O)Nc5ccccc54)CC3)c(C)[nH]c2c1 (stereo not drawn) [TCMDC-141006]	-63.83	–
CCCc1cc(Cc2cnc(N)nc2N)ccc1OCCCCCC(=O)O [TCMDC-137231]	-22.54	–
O=C(Nc1ccc(Cl)c(Cl)c1)Nc1ccc2nccc(N3CCN(Cc4ccccc4)CC3)c2c1 [TCMDC-139649]	65.98	–
CCN(CC)CCN(Cc1ccc(-c2ccc(C(F)(F)F)cc2)cc1)C(=O)Cn1c(/C=C/c2ccco2)nc(=O)c2ccccc21 [TCMDC-140939]	82.58	–
O=C(Nc1nc2cc(S(=O)(=O)NCc3ccc(Cl)c(Cl)c3)ccc2n1CCCN1CCCC1)c1ccc(Cl)cc1 [TCMDC-141622]	64.1	–
COc1ccc(C(=O)N2CCC3(CC2)C(=O)N(CC(=O)NCC2CCCCC2)CN3c2ccccc2)cc1 [TCMDC-125171]	3.565	–
CN(C)C(=O)CCCn1c(CNCCCNc2cc(=O)c3ccccc3[nH]2)cc2c(Cl)cc(Cl)cc21 [TCMDC-140466]	-27.37	–
CC(CNc1nc(NCC(c2ccccc2)c2ccccc2)c2[nH]cnc2n1)c1ccccc1 (stereo not drawn) [TCMDC-131859]	-14.76	–
Cc1cc2nc(-c3ccc(/C=C/C(=O)NC4CCN(Cc5ccccc5)CC4)cc3)[nH]c2cc1C [TCMDC-140434]	78.1	–
Cc1cccc(C(=O)Nc2ccnc(N3CCCN(Cc4cccc(O)c4)CC3)c2)c1 [TCMDC-134959]	-37.26	–
CCN1CCC(N2CCC(C(=O)Nc3cccc(-c4cccc(Cl)c4)c3)CC2)CC1 [TCMDC-124650]	24.3	–
Cc1ccc(CON2C(N)=NC(N)=NC2(C)C)cc1C [TCMDC-131660]	9.174	–
COc1ccc(CNCc2cccc(-c3ccc(-c4nc5ccccc5[nH]4)cc3)c2)cc1.O=C(O)C(F)(F)F [TCMDC-132718]	76.66	–
CCN(CCNC(=O)C1CCN(c2cc(-c3cccc(C)c3)ncn2)CC1)Cc1ccccc1 [TCMDC-124739]	86.1	–
Cc1ccc2nc(C)cc(NN=CC=Cc3ccccc3)c2c1 [TCMDC-123974]	-10.18	–
CC[C@H](NC(=O)c1c(N)c(-c2sccc2Cl)nc2ccccc12)c1ccccc1 [TCMDC-141650]	17.42	–
COc1ccc2nccc(N3CCN(CCNCc4ccc5c(n4)NC(=O)CS5)CC3)c2c1.Cl [TCMDC-141962]	5.259	–
O=C(Nc1cccc(CN2CCCN(Cc3ccc(O)cc3)CC2)c1)c1ccc2ccccc2n1 [TCMDC-141860]	34.74	–
COc1cccc(-c2cnc(-c3ccncc3)nc2C2CCN(Cc3ccc(NC(C)=O)cc3)CC2)c1 [TCMDC-124592]	1.604	–
NC1=NC(c2ccccc2)(c2cccc(O)c2)C(=O)N1CCCc1ccccc1 (stereo not drawn) [TCMDC-132351]	–	-3.76
